A short description of assay [1]: optical density shifts of acrAB sulA E. coli – strain DRC41, OD650, 48 h, E. coli filamentation inducer project, primary screen (AID 1152).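 Also: E. coli MC1000 strain DRC41 lacking acrAB efflux pump and sulA.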 To be noted: higher = more signal, called active from +8 up or from −8 down.
Assay [2] is described as follows: probe aLefty1 binding on compound microarray – biochemical, small-molecule microarray, 635/667 nm fluorescence, primary screen (AID 1153).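 Also: score merges spot fluorescence with signal-to-noise ratio from the scanned slide images.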 Particulars: higher = more signal.
Assay [3] can be described thus: plasmodial surface anion channel blockers, osmotic lysis – cell-based, P. falciparum Indochina, OD700, 1 h, primary screen (AID 1154). Particulars: P. falciparum Indochina infected RBC osmotic lysis, higher = more signal, called active from +8 up or from −8 down.
Assay [4] is described as follows: plasmodial surface anion channel blockers, osmotic lysis – cell-based, P. falciparum Indochina, OD700, 2 h, primary screen (AID 1155).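 Also: lysis reports solute entry through the parasite surface anion channel PSAC.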 To be noted: P. falciparum Indochina infected erythrocytes, higher = more signal, called active from +8 up or from −8 down.
Assay [5] can be described thus: changes in parasitized red cell lysis, either direction – P. falciparum Indochina, OD700, 3 h, PSAC antagonist project, primary screen (AID 1156). Particulars: P. falciparum-infected erythrocytes, osmotic lysis, higher = more signal, called active from +8 up or from −8 down.
Assay [6] in a line: plasmodial surface anion channel blockers, osmotic lysis – cell-based, P. falciparum Indochina, OD700, 18 h, primary screen (AID 1157). Particulars: P. falciparum Indochina infected erythrocytes, osmotic lysis OD700, 18 h; higher = more signal, called active from +8 up or from −8 down.
Assay [7] is described as follows: S6 kinase pathway phospho-S6 level changes – cell-based, A549, cytoblot, luminescence, serum-stimulated, primary screen (AID 1158).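 Also: serum-stimulated A549 lung adenocarcinoma cells; signal is phosphorylated S6 detected by cytoblot immunostaining with HRP secondary.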 To be noted: 5 h, higher = more signal.
Assay [8] deals with NADPH oxidase 2 (Homo sapiens) (UniProt P04839). In words: compounds shifting NOX2 Amplex Red fluorescence – cell-based, HEK293-NOX2, PMA-stimulated, NOX inhibitor project, primary screen (AID 1159). Also: test concentration not given here. Particulars: 45 min, higher = more signal, called active from +8 up or from −8 down.
Assay [9] concerns the target NADPH oxidase 4 (Homo sapiens) (UniProt Q9NPH5). In words: compounds shifting NOX4 Amplex Red fluorescence – cell-based, HEK293-NOX4, tetracycline-induced, NOX inhibitor project, primary screen (AID 1160). To be noted: HEK293-NOX4, Amplex Red H2O2 fluorescence, 45 min; higher = more signal, called active from +8 up or from −8 down.
In assay [10] the target is NADPH oxidase 5 (Homo sapiens) (UniProt Q96PH1). In words: compounds shifting NOX5 Amplex Red fluorescence – cell-based, HEK293-NOX5, NOX inhibitor project, primary screen (AID 1161). To be noted: HEK293-NOX5, ionomycin, 45 min, higher = more signal.
A short description of assay [11]: compound effects on lung adenocarcinoma cell viability – A549, calcein-AM fluorescence, 48 h, basal, profiling panel (AID 1162). Also: test concentration not given here. To be noted: higher = more signal.
Assay [12] is described as follows: compound effects on differentiated 3T3-L1 adipocyte viability – cell-based, 3T3-L1 adipocytes, calcein-AM fluorescence, 48 h, basal, profiling panel (AID 1163). Also: test concentration not given here. To be noted: 3T3-L1 adipocytes viability, higher = more signal.
Assay [13] is described as follows: compound effects on hepatocellular carcinoma cell viability – HepG2, calcein-AM fluorescence, 48 h, basal, profiling panel (AID 1164). Also: test concentration not given here. Particulars: higher = more signal.
The nature of assay [14]: compound effects on multiple myeloma cell viability – MM1S, calcein-AM fluorescence, 48 h, basal, profiling panel (AID 1165).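 Also: viability of MM1S multiple myeloma cells under basal unstimulated conditions; test concentration not given here.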 To be noted: higher = more signal.
The nature of assay [15]: calcein-AM signal in unstimulated myeloma cells – cell-based, calcein-AM fluorescence, 48 h, PK04 Diversity Set, profiling panel (AID 1166).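 Also: cells grown under basal conditions without added stimulus; test concentration not given here.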 Particulars: RPMI8226 myeloma viability, higher = more signal.
Assay [16] is described as follows: JC-1 mitochondrial signal, unstimulated HepG2 cells – cell-based, JC-1 fluorescence, 24 h, 100 nL compound, profiling panel (AID 1167). Also: test concentration not given here. Particulars: HepG2 mitochondrial potential, higher = more signal.
Assay [17] can be described thus: JC-1 mitochondrial signal, unstimulated adipocytes – cell-based, JC-1 fluorescence, 3T3-L1 adipocytes, 24 h, 100 nL compound, profiling panel (AID 1168). Also: test concentration not given here. Particulars: JC-1 mitochondrial fluorescence, higher = more signal, called active from +8 up or from −8 down.
The nature of assay [18]: JC-1 mitochondrial signal, unstimulated myeloma cells – cell-based, JC-1 fluorescence, RPMI8226, 24 h, 100 nL compound, profiling panel (AID 1169). Also: test concentration not given here. Particulars: JC-1 mitochondrial potential fluorescence, higher = more signal.
Assay [19] can be described thus: JC-1 mitochondrial signal, unstimulated MM1S myeloma – cell-based, JC-1 fluorescence, 24 h, 100 nL compound, profiling panel (AID 1170). Also: test concentration not given here. To be noted: MM1S mitochondrial potential, higher = more signal.
A short description of assay [20]: resazurin metabolic signal in A549 cells – cell-based, resazurin fluorescence, 24 h, PK04 Diversity Set, profiling panel (AID 1171). Also: test concentration not given here. To be noted: A549 viability, higher = more signal, called active from +8 up or from −8 down.

The source made the active and inactive calls.

NADPH oxidase 2 (Homo sapiens), sequence (P04839 whole entry, looked up): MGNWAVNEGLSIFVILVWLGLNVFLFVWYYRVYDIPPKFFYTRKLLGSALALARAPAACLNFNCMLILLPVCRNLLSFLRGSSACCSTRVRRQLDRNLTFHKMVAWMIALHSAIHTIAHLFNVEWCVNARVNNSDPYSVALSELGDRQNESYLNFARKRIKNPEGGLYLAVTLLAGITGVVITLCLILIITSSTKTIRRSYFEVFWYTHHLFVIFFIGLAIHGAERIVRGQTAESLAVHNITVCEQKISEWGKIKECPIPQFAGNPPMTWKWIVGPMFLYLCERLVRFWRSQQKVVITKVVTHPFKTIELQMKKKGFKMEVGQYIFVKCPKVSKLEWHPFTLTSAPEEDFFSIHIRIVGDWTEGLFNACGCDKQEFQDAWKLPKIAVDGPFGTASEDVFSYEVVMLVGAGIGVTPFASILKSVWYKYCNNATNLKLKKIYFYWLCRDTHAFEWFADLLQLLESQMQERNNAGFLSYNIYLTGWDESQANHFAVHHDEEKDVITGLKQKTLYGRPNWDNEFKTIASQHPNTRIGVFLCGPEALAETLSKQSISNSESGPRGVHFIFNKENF
NADPH oxidase 5 (Homo sapiens), sequence (Q96PH1 whole entry, looked up): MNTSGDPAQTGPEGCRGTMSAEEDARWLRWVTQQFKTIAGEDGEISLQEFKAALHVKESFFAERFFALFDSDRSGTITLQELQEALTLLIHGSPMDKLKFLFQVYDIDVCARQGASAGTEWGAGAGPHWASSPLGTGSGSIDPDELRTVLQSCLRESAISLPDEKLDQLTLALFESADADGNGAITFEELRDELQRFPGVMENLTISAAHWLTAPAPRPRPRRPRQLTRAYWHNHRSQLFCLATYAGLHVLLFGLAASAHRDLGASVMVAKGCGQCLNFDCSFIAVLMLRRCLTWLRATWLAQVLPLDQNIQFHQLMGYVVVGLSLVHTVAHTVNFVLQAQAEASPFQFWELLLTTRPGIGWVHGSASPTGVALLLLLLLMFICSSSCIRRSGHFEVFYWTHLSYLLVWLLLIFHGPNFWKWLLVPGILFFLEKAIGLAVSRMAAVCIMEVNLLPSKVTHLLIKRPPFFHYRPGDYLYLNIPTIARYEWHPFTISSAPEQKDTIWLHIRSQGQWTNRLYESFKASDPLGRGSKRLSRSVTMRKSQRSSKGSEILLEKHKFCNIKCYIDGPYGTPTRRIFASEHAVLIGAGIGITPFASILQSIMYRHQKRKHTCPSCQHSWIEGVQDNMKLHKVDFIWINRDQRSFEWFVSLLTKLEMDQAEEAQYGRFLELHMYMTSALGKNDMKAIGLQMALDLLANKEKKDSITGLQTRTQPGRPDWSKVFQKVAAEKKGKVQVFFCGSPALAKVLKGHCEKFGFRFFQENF
NADPH oxidase 4 (Homo sapiens), sequence (Q9NPH5 whole entry, looked up): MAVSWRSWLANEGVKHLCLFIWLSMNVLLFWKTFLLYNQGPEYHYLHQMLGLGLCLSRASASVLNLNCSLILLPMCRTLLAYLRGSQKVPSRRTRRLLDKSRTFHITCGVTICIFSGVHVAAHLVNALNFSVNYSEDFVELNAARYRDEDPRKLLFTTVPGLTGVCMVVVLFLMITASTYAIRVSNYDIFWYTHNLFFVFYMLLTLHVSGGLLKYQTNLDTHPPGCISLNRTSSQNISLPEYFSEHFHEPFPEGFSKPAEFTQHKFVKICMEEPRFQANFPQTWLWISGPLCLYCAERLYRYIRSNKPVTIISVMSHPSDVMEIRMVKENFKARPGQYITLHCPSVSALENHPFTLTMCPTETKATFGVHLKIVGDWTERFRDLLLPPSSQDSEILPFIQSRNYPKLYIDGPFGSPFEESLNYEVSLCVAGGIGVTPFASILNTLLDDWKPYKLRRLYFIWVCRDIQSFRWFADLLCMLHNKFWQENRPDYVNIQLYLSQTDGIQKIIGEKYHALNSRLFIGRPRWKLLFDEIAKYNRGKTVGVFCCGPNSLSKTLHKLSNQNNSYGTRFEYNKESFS

`CC1CC/C=C\[C@H]2OC34C=CCN(c5ccc(Cl)cc5)C(=O)[C@H]3N(CCCCCCO)C(=O)[C@]4(C)C2C(=O)O1` (stereo not given in full): the z-score in assay [1] was 0.348 (inactive); in assay [3], -0.108 (inactive); in assay [4], -0.36 (inactive); in assay [5], -0.0544 (inactive); in assay [6] it was 0.0625 (inactive); in [7] it was -0.11. The z-score in [8] was 1.37 (inactive); in [9] it was 0.37 (inactive); in [10], 1.98; in assay [11], 0.943; in assay [12], -3.94; in assay [13], 0.606. Also, the z-score was 1.88 in [14]; -0.368 in assay [15]; 0.232 in assay [16]; 0.115 (inactive) in assay [17]; 1.03 in [18]; -0.439 in [19]. Moreover, the z-score in assay [20] is 0.523 (inactive). The composite z-score in assay [2] amounted to 0.0999.

Consider `C=CCC(OC(C)=O)[C@@H]1[C@@H](N(Cc2ccc(-c3cccc(C(F)(F)F)c3)o2)C(=O)Cc2ccc(F)cc2)c2cc(OCCCO)ccc2N1C(=O)Cc1ccc2ccccc2c1` (stereo not given in full), for which the z-score in [1] was -0.985 (inactive); in assay [3], 1.1 (inactive); in [4], 0.135 (inactive); in assay [5], -0.554 (inactive); in assay [6], -0.135 (inactive); in assay [7] it was -0.37. Further, the z-score in assay [8] was -1.03 (inactive); in assay [9] it was 0.896 (inactive); in [10], 0.736; in [11], -0.92; in assay [12], 1.1; in assay [13] it was -0.0416. Further, the z-score is -1.7 in assay [14]; -0.261 in assay [15]; 1.8 in assay [16]; 0.978 (inactive) in [17]; -0.0117 in assay [18]; 0.0602 in assay [19]. Moreover, the z-score in assay [20] is 0.623 (inactive). For the same compound, the composite z-score in [2] was found to be 0.0919.

Regarding `O=C(NCCN1CCOCC1)[C@@H]1c2ccccc2C(=O)N(Cc2ccccc2C(F)(F)F)[C@H]1c1ccc(CO)cc1`, the z-score is 0.736 (inactive) in assay [1]; 2.76 (inactive) in [3]; -0.191 (inactive) in [4]; 1.15 (inactive) in assay [5]; 0.158 (inactive) in assay [6]; -0.328 in assay [7]. The z-score in assay [8] is 0.523 (inactive); in [9], 0.484 (inactive); in assay [10], 0.772; in [11] it was 1.9; in assay [12], 0.783; in assay [13], 0.893. For the same compound, the z-score was 0.561 in assay [14]; -0.588 in assay [15]; 2.59 in assay [16]; -0.0687 (inactive) in assay [17]; -0.335 in assay [18]; -0.109 in [19]. Also, the z-score in assay [20] is 1.94 (inactive). In assay [2], this compound showed a composite z-score of -0.418.

Regarding `CCOC(=O)C1=CC[C@@H](c2ccc(OC)cc2)N(S(=O)(=O)c2ccc(C)cc2)[C@H]1c1ccc(C)cc1`, the z-score in assay [1] is -1.22 (inactive); in assay [3] it was 0.833 (inactive); in assay [4] it was 0.905 (inactive); in assay [5] it was -0.715 (inactive); in assay [6], 0.68 (inactive); in assay [7], -0.752. In addition, the z-score in assay [8] was 0.864 (inactive); in assay [9], -0.627 (inactive); in assay [10], 0.0417; in assay [11], -0.35; in [12], -1.09; in assay [13], 0.65. Also, the z-score was 0.632 in assay [14]; 0.583 in assay [15]; 2.39 in assay [16]; -0.717 (inactive) in assay [17]; 0.859 in assay [18]; -0.897 in assay [19]. The z-score in [20] was 0.302 (inactive). This compound returned a composite z-score in assay [2] of 0.578.

`C[C@@H]1NC(=O)C([C@@H](C)OCc2ccccc2)NC(=O)[C@@]23C(=O)N[C@@H](Cc4ccccc4)C2[C@H](C)[C@@]2(C)O[C@H]2C3/C=C/C/C=C\CNC1=O` (stereo not given in full): the z-score in [1] is -0.999 (inactive); in [3], 2.36 (inactive); in [4], -0.169 (inactive); in [5], 0.604 (inactive); in assay [6], 0.182 (inactive); in [7], -0.093. Further, the z-score in assay [8] was 0.715 (inactive); in assay [9], -0.942 (inactive); in assay [10], 0.467; in [11], -0.405; in assay [12], 0.387; in assay [13] it was -0.448. Besides, the z-score is -0.129 in assay [14]; -1.1 in [15]; -0.121 in [16]; 0.782 (inactive) in assay [17]; 0.514 in assay [18]; 0.186 in assay [19]. Moreover, the z-score in [20] is -0.0746 (inactive). The composite z-score in [2] is -0.147.

On to `COc1cc(OC)c(C(O)C2C=CC3C(=O)N(c4ccccc4)C(=O)C3N2Nc2ccc(C(C)C)cc2)cc1Br` (stereo not given), for which the z-score was 0.857 (inactive) in [1]; 2.94 (inactive) in assay [3]; 1.93 (inactive) in assay [4]; -0.255 (inactive) in [5]; 1.49 (inactive) in assay [6]; -1.06 in [7]. Also, the z-score in [8] was 0.0256 (inactive); in assay [9], -3.73 (inactive); in assay [10], -2.24; in [11], 2.48; in [12] it was -1.15; in assay [13] it was 1.49. In addition, the z-score in assay [14] is -0.534; in assay [15], -0.203; in assay [16], -0.115; in assay [17], -0.171 (inactive); in assay [18], -0.126; in assay [19], -0.66. In assay [20], the z-score was -0.101 (inactive). For the same compound, in assay [2], the composite z-score was -0.0889.

In the case of `CN(C)C(=O)[C@@]1(Cc2ccccc2CN=[N+]=[N-])COC(c2ccc(OCCCO)cc2)=N1`, the z-score was 2.37 (inactive) in assay [1]; 25.9 (active) in [3]; 11.1 (active) in assay [4]; 4.63 (inactive) in [5]; 1.67 (inactive) in [6]; 0.0188 in assay [7]. The z-score is -4.96 (inactive) in assay [8]; -1.37 (inactive) in assay [9]; -3.41 in assay [10]; -0.113 in [11]; 0.442 in assay [12]; 0.0407 in assay [13]. In addition, the z-score in assay [14] was -3.51; in assay [15] it was -2.76; in [16], 1.21; in assay [17] it was 1.1 (inactive); in [18] it was -1.08; in assay [19] it was -1.65. Besides, the z-score in assay [20] is 0.0714 (inactive). This compound gave a composite z-score in assay [2] of 0.236.

As to `COc1ccc(C(=O)Nc2cccc(CN3C(=O)[C@]4(O[C@H](CC(=O)N5Cc6ccccc6C[C@H]5CO)[C@@H]([Si](C)(C)c5ccc(OC)cc5)[C@@H]4C)c4ccccc43)c2)cc1`, the z-score in [1] is 1.66 (inactive); in assay [3], 4.02 (inactive); in assay [4] it was 1.49 (inactive); in [5], 0.887 (inactive); in [6] it was 1.04 (inactive); in assay [7], 0.568. Besides, the z-score is 0.0795 (inactive) in assay [8]; 0.701 (inactive) in assay [9]; 2.01 in assay [10]; -0.969 in assay [11]; 1.3 in assay [12]; -1.05 in assay [13]. Also, the z-score in assay [14] is -0.253; in assay [15] it was -2.56; in [16], 0.729; in assay [17] it was -0.458 (inactive); in assay [18], -0.93; in assay [19] it was -0.313. The z-score in [20] was -1.31 (inactive). The compound also had a composite z-score in [2] of 0.423.

For the compound `COCCCNC(=O)[C@@]1(Sc2ccc(C)cc2)CC(=O)N(Cc2ccccc2C(F)(F)F)[C@@H]1c1ccc(CO)cc1I`, the z-score is 0.0516 (inactive) in assay [1]; 2.06 (inactive) in [3]; 0.786 (inactive) in assay [4]; 0.385 (inactive) in [5]; 0.377 (inactive) in assay [6]; -0.248 in assay [7]. Further, the z-score is 0.843 (inactive) in [8]; -1.01 (inactive) in [9]; 2.49 in assay [10]; -0.172 in [11]; 0.224 in assay [12]; 0.245 in assay [13]. Also, the z-score in assay [14] was -3.18; in assay [15], -2.36; in assay [16], -0.33; in assay [17], -0.101 (inactive); in [18], -0.339; in assay [19], -1.33. Besides, in assay [20], the z-score is -0.731 (inactive). Moreover, the composite z-score in assay [2] was determined as 0.112.
